Data on 49 compounds can be found in PubChem BioAssay.

Potency and affinity values are given separately. Values without a mark were called inactive. Active and inactive are the calls of the source. No rule for the calls is given here.

Test [1] is described as follows: A549 cell cytotoxicity, dose response, cytotoxicity control, plate reader, cherry-pick, antagonist series (AID 743412).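 Also: 0% = neutral control wells and -100% = positive control wells.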
Test [2] can be described thus: toxicity toward HepG2 liver cells – cell-based, plate reader, cherry-pick, antagonist series, cytotoxicity control, dose response (AID 743416).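 Also: 0% = neutral control wells and -100% = positive control wells.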
In test [3] the target is Melanocortin receptor 4 (Homo sapiens) (UniProt P32245). As to the kind of experiment: blockade of melanocortin 4 receptor signaling – cell-based, plate reader, cherry pick, counter-screen for LGR2 antagonist project, dose response (AID 743444). A general note: Counterscreens check selectivity or assay interference.

With `COc1ccc(-n2sc3ccc(F)cc3c2=O)cc1`, the outcome in test [1] and in test [2] was inactive.

Consider `Cc1cc(C(=O)COC(=O)C2CC2)c(C)n1-c1ccc(F)cc1`, for which the call in test [1] and in test [2] was inactive.

`O=C(Nc1cccnc1)c1cc(-c2ccc3c(c2)OCO3)on1`: the outcome in test [1] and in test [2] was inactive.

Regarding `CCS(=O)(=O)N1Cc2ccccc2CC1C(=O)Nc1nc2ccccc2s1` (stereo not given), the result in test [1] and in test [2] was inactive.

Consider `O=C(Nc1nc2c(s1)CCCC2)C1COc2ccccc2O1` (stereo not given), for which the call in test [1] and in test [2] was inactive.

As for `COc1ccc(/C=C/C(=O)Nc2ccccc2C(=O)O)cc1OC`, the call in test [1] and in test [2] was inactive.

Turning to `CC(C)(C)n1ncc2c(=O)n(CC(=O)OCc3ccccc3)cnc21`, the call in test [1] and in test [2] was inactive.

In the case of `Clc1ccc(OCc2nc(-c3ccccn3)no2)c(Br)c1`, the compound was called inactive in test [1] and in test [2].

Turning to `c1ccc(-n2ncc3c(N4CCCCC4)ncnc32)cc1`, the compound was called inactive in test [1] and in test [2].

Take `Cc1ccccc1C(=O)Nc1nnc(-c2ccco2)s1`: the compound was called inactive in test [1] and in test [2].

Consider `COc1cc(NC(=O)c2cccs2)c(C(=O)OCC(=O)c2cc(C)n(-c3ccccc3)c2C)cc1OC`, for which the call in test [1] and in test [2] was inactive.

On to `CCc1nc(Sc2nnnn2-c2ccccc2)c2c3c(sc2n1)CCCC3`, for which the outcome in test [1] and in test [2] was inactive.

As for `CN(C)c1ccc(-c2nc3cc(N)ccc3o2)cc1`, the compound was classed as inactive in test [1] and in test [2].

Regarding `O=C(O)c1c2c(nc3ccccc13)/C(=C/c1ccc(O)cc1)CC2`, the call in test [1] and in test [2] was inactive.

With `COc1ccc(S(=O)(=O)N2CCCCN3[C@H](CO)[C@H](c4ccc(-c5cccnc5)cc4)[C@@H]3C2)cc1`, the call in test [1] and in test [2] was inactive.

Consider `Cc1ccc2nc(-c3ccc(NC(=O)c4cccnc4)cc3)oc2c1`, for which the compound was called inactive in test [1] and in test [2].

For the compound `Cc1ccc2nc(-c3ccc(NC(=O)C(C)Sc4nncs4)cc3)sc2c1` (stereo not given), the call in test [1] and in test [2] was inactive.

For the compound `O=C(O)c1ccc(-c2noc(-c3ccccc3Cl)n2)cc1`, the outcome in test [1] and in test [2] was inactive.

Take `CC(C)Oc1ccc(CNC(=O)CC(c2ccccc2)c2cc(Cl)ccc2O)cc1` (stereo not given): the result in test [1] and in test [2] was inactive.

`Cc1ccc2nc(NC(=O)CCCC(=O)O)sc2c1`: the compound was classed as inactive in test [1] and in test [2].

With `O=C(Nc1cccc(O)c1)c1cc(-c2ccc3c(c2)OCO3)on1`, the compound was called inactive in test [1] and in test [2].

As to `Cc1ccccc1S(=O)(=O)N1[C@H](C#N)[C@H](c2ccc(C#CC3CCCCC3)cc2)[C@H]1CO`, the call in test [1] and in test [2] was inactive.

Regarding `C[C@H](CO)N1C[C@H](C)[C@H](CN(C)C(=O)Nc2cccc3ccccc23)OCCCC[C@H](C)Oc2ccc(NC(=O)NC3CCCCC3)cc2C1=O`, the compound was classed as inactive in test [1] and in test [2].

As to `CCOc1ccc(C(=O)Nc2cccc(C(=O)O)c2C)cc1Cl`, the outcome in test [1] and in test [2] was inactive.

With `c1ccc(-n2cnnc2SCc2cn3cccnc3n2)cc1`, the outcome in test [1] and in test [2] was inactive.

As to `O=C(Nc1cccc(C(=O)O)c1)Nc1ccccc1Cl`, the compound was called inactive in test [1] and in test [2].

On to `O=C(NCCc1ccccc1)c1ccc2c(c1)OCO2`, for which the compound was classed as inactive in test [1] and in test [2].

In the case of `CCOC(=O)c1cn2nc(N3CCCC3)ccc2n1`, the compound was classed as inactive in test [1] and in test [2].

Regarding `Cc1ccc(C(=O)C2C(=O)C3CCC2C3)cc1` (stereo not given), the outcome in test [1] and in test [2] was inactive.

Regarding `Cc1csc(NC(=O)c2ccc(OCC3CCCO3)cc2)n1` (stereo not given), the result in test [1] and in test [2] was inactive.

Consider `CCCCN(CCCNC(=O)c1ccc2c(c1)NC(=O)CN2C)c1ccccc1`, for which the compound was classed as inactive in test [1] and in test [2].

Take `c1nc(CCO[C@H]2CCCCO2)cc2cc3c(cc12)OCO3`: the compound was called inactive in test [1] and in test [2].

Take `COc1cccc(-c2cc(C(=O)N3CCCCCC3)no2)c1`: the result in test [1] and in test [2] was inactive.

Consider `COC(=O)c1ccc2nc(-c3cccc(N)c3)cn2c1`, for which the compound was classed as inactive in test [1] and in test [2].

Turning to `C=CCNc1nc(-c2cc3ccccc3o2)cs1`, the compound was called inactive in test [1] and in test [2].

With `COCCn1c(C)c(C)c2c(NCCc3ccccc3)ncnc21`, the outcome in test [1] and in test [2] was inactive.

`CCN(CC)S(=O)(=O)c1cc(C(=O)OCC(=O)Nc2ccc(-c3nc4ccc(C)cc4s3)cc2)ccc1F`: the outcome in test [1] and in test [2] was inactive.

For the compound `Cc1c(NC(=O)c2cccc(NC(=O)COc3ccccc3C#N)c2)c(=O)n(-c2ccccc2)n1C`, the result in test [1] and in test [2] was inactive.

For `O=C(O)c1ccc(N/N=C/c2ccc3ncccc3c2)cc1`, the outcome in test [1] and in test [2] was inactive.

Consider `O=C(CN1C(=O)c2ccccc2S1(=O)=O)c1ccc(F)c(F)c1`, for which the compound was called inactive in test [1] and in test [2].

For the compound `O=C(O)c1cccc(Nc2ccnc(Nc3cccc(C(=O)O)c3)n2)c1`, the outcome in test [1] and in test [2] was inactive.

As for `CCOC(=O)Nc1ccc(N2CCOCC2)c(S(=O)(=O)Nc2ccc(Cl)cc2)c1`, the activity change, negative = cytotoxicity in test [1] was 19.4% [at 6 µM]. The call in test [2] and in test [3] was inactive.

As for `COc1ccc(S(=O)(=O)N2CCN(C(=O)c3ccc(C)o3)CC2)cc1`, the compound was classed as inactive in test [1], in test [2] and in test [3].

Consider `COc1cccc(C(=O)Nc2ccc3c(c2)OC[C@@H](C)N(CC2CC2)C[C@H](C)[C@H](OC)CN(C)C3=O)c1`, for which the outcome in test [1], in test [2] and in test [3] was inactive.

Consider `CC(=O)c1c(C)[nH]c(C(=O)CN2C(=O)NC(C)(c3ccc(C)cc3)C2=O)c1C` (stereo not given), for which the compound was classed as inactive in test [1], in test [2] and in test [3].

As for `C[C@H](CO)N1C[C@H](C)[C@H](CN(C)C(=O)Nc2ccc3c(c2)OCO3)OCCCC[C@H](C)Oc2ccc(NC(=O)NC3CCCCC3)cc2C1=O`, the call in test [1], in test [2] and in test [3] was inactive.

Regarding `CCCC(=O)N1CCCC(c2cc(C(=O)Nc3ccccc3)no2)C1` (stereo not given), the compound was called inactive in test [1] and in test [2].

Turning to `CCc1nnc2cccc(Cl)n12`, the compound was called inactive in test [1], in test [2] and in test [3].

In the case of `CCc1ccc2ncc(S(=O)(=O)c3ccc(C)c(C)c3)c(N3CCCC3)c2c1`, the compound was classed as inactive in test [1], in test [2] and in test [3].
